Sampled rows, rich in hits. Any-hit rate of the full collection: about 7.6%.
NS3h inh CB – HCV NS3 helicase inhibitors, primary screen, biochemical, fluorescence polarization, ChemBridge library; actives 1.6% (n = 16,000); NS3h Cy5-dT15 DNA binding; inhibition, % at 100 µM; AID 687043, 2013;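 active = inhibition above the average over every tested compound plus 3 SD, cut at about 40% in these data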
Cy5 interf NS3h – Cy5 fluorescence quenchers or enhancers, artefact control for HCV NS3 helicase inhibitor project, biochemical, ChemBridge library, Cy5 readout. fluorescence interference ratio at 100 µM. actives 6% (n = 16,000). Cy5-dT15 DNA with NS3h, fluorescence interference; actives lie on both sides; signal over control mean, under 1 quenches. AID 720488, 2013;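 active = compound fluorescence over control fluorescence at most 0.8, a quencher, or at least a set upper limit, an enhancer; inactive = ratio between 0.8 and the set upper limit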
Numbers stand for hits; . = inactive.

SMILES	NS3h inh CB	Cy5 interf NS3h
COc1cc(/C=N\n2nnnc2N)ccc1OCc1c(C)no[n+]1[O-]	.	.
Cc1ccc(/C=C2/C=C(c3ccccc3)OC2=O)cc1	.	.
COc1ccc(CNc2ccc3c(c2)ncn3-c2ccc(OC)cc2)cc1	.	.
Cc1ccc(N2C(=O)CC(N3CCN(c4ccccc4F)CC3)C2=O)cc1 (stereo not drawn)	.	.
COc1ccc(N(CC(=O)Nc2cccc(C)c2)S(C)(=O)=O)c(OC)c1	.	.
Cc1ccc(N2C(=O)/C(=C/c3ccccc3C)C(=O)NC2=S)cc1	.	.
Cc1ccc(COc2ccccc2C=C2C(=O)NC(=S)NC2=O)cc1	.	.
Cc1ccc2cc(C3=C/C(=C/c4ccc([N+](=O)[O-])o4)C(=O)O3)ccc2c1	.	0.773
O=C1C(=O)N(Cc2ccc(F)cc2)c2ccc(Br)cc21	.	.
CS(=O)(=O)N1CCN(Cc2ccccc2Br)CC1	.	0.67
CCN1C(=O)/C(=C\c2cccc(C(F)(F)F)c2)SC1=S	.	0.71
COc1cc(NC(C)=O)c(Cl)cc1NC(=O)c1ccccc1	.	.
COc1ccc(/C=C2\C(=O)N(c3nc(-c4ccc(C)cc4)cs3)N=C2C)cc1	.	0.698
Clc1ccccc1-c1nc(-c2cccnc2)no1	.	1.2
CC(C)CNC(=O)CN(c1ccc(F)cc1)S(=O)(=O)c1ccccc1	.	.
COc1ccc(NC(=O)COc2ccc3ccccc3c2)c([N+](=O)[O-])c1	.	.
O=C(Nc1ccc(-c2nc3ccccc3o2)c(O)c1)c1ccc(-c2ccc(Cl)cc2Cl)o1	.	.
CN1CCN(c2ccc(/C=C3\Sc4ccccc4C3=O)cc2[N+](=O)[O-])CC1	.	0.79
CC(=O)N1CCN(c2ccc([N+](=O)[O-])c(N)c2)CC1	.	.
COc1cc(-c2cc(C(F)(F)F)n3ncc(C(=O)NCc4cccnc4)c3n2)cc(OC)c1OC	.	.
COc1cc(OC)cc(C(=O)N2CCN(C3CCC(c4ccccc4)CC3)CC2)c1 (stereo not drawn)	.	.
O=C(C[n+]1ccc(C(=O)NCc2ccccc2)cc1)c1ccc(-c2ccccc2)cc1	.	0.76
CCOc1cccc(C(=O)Nc2nc3ccc(C)cc3s2)c1	.	0.69
NC(=O)CCN1C(=O)/C(=C\c2ccc(F)cc2)SC1=S	.	.
O=C(Nc1ccccc1)Nc1nnc(SCc2ccccc2F)s1	.	1.22
SMILES	NS3h inh CB	Cy5 interf NS3h
C=CCOc1ccc(/C=C2\SC(=S)N(c3ccc([N+](=O)[O-])cc3)C2=O)cc1OC	.	.
O=C(Nc1cc(Cl)cc(Cl)c1)c1ccc2c(c1)OCCO2	.	.
CCOC(=O)c1ccccc1NC(=O)C1CN(S(=O)(=O)c2ccccc2)CCN1S(=O)(=O)c1ccccc1 (stereo not drawn)	.	.
O=C(Cc1ccccc1)NC(c1ccco1)c1ccc2cccnc2c1O (stereo not drawn)	.	.
CCOc1ccc2nc(SCC(=O)NC(C)c3ccccc3)sc2c1 (stereo not drawn)	.	.
CCOC(=O)c1c(-c2ccc(OC)cc2)csc1NC(=O)c1cccc([N+](=O)[O-])c1	.	0.745
CN1C(=O)C(=Cc2ccc(O)c([N+](=O)[O-])c2)C(=O)N(C)C1=O	.	.
CSc1nnc(-c2ccc(C)cc2)o1	.	0.69
O=C1/C(=C\c2ccc([N+](=O)[O-])cc2)SC(=S)N1c1cccc(C(F)(F)F)c1	.	.
COc1cc(/C=C2\SC(=S)N(C(C)C(=O)O)C2=O)ccc1O (stereo not drawn)	.	.
O=C(Nc1ccc(/C=C/C(=O)c2cccs2)cc1)c1ccc(Br)cc1	.	.
COc1cc(C(=O)N2CCN(Cc3ccccc3)CC2)c([N+](=O)[O-])cc1OC	.	.
COc1ccc(N2C(=O)CC(Cc3ccc(Cl)cc3)C2=O)cc1 (stereo not drawn)	.	0.69
Cc1ccc(OCCNC(=O)Cc2cccc3ccccc23)cc1	.	.
O=C1C(Cl)=CC(=NS(=O)(=O)c2ccccc2)C=C1Br	.	0.66
COc1ccc(N2C(=O)C3C4C=CC(C5CC45)C3C2=O)c([N+](=O)[O-])c1 (stereo not drawn)	.	.
COc1cc(/C=C2\C(=O)NN(c3ccccc3)C2=O)cc(Br)c1OCC(=O)O	.	.
COC(=O)C1=C(N)Oc2n[nH]c(C)c2C1c1ccc(Br)cc1 (stereo not drawn)	.	.
Nc1cccc(NC(=O)c2ccco2)c1	.	.
c1ccc(Nc2ccc3nc4ccccc4nc3c2)cc1	.	0.551
Cc1cc(C)n2nc(-c3cccc(F)c3)cc2n1	.	.
COc1ccc(N2C(=O)/C(=C3/C(=O)N(Cc4ccccc4F)c4ccccc43)SC2=S)cc1	.	1.2
CCOc1ccccc1N1C(=O)NC(=O)C(=Cc2ccc(OC)cc2)C1=O	.	.
O=C(N/N=C\c1cccnc1)c1ccco1	.	.
COc1ccc(NC(=O)C2CC(=O)N(c3ccc(F)cc3)C2)c(OC)c1 (stereo not drawn)	.	.
SMILES	NS3h inh CB	Cy5 interf NS3h
CC(=C\c1ccccc1)/C=C1/SC(=O)N(c2ccc(Cl)cc2)C1=O	.	0.78
CS(=O)(=O)N1CCN(Cc2ccccc2[N+](=O)[O-])CC1	.	0.72
CCOc1ccc(NC(=O)c2cccc(Oc3ccccc3)c2)c([N+](=O)[O-])c1	.	.
Cc1ccc(C2=C/C(=C\c3ccc(-c4ccccc4C(=O)O)o3)C(=O)O2)cc1	.	0.79
CC(C)CNC(=O)CN(c1ccccc1)S(=O)(=O)c1ccccc1[N+](=O)[O-]	.	0.689
O=C(O)CCCC(=O)OCc1ccco1	48.0	.
O=C(/C(=C/c1ccccc1[N+](=O)[O-])c1nc2ccccc2[nH]1)c1ccccc1	.	.
CN(C)c1ccc(NC(=O)c2ccc(Cl)cc2)cc1	.	.
O=C(O/C(=C/c1nccn1Cc1ccc(Cl)cc1)c1ccccc1)c1ccccc1	.	1.2
NC(=O)C(=O)NCc1ccc(Cl)cc1	.	0.65
CCCC(=O)Nc1ccc(N2CCOCC2)cc1	.	0.74
Nc1ccc(C(=O)Nc2cccc3ccccc23)cc1	.	.
NC1=NC(=O)/C(=C/c2cc(Br)ccc2OCc2ccccc2)S1	.	.
O=C1NC(=S)N(c2ccccc2F)C(=O)/C1=C/c1ccc(OCc2cccc(C(=O)O)c2)cc1	50	.
O=C1N/C(=N/N=C\c2ccccc2O)SC1Cc1ccc(Br)cc1 (stereo not drawn)	52	.
Cc1ccc(/C=C2/C=C(c3ccc(Br)cc3)OC2=O)o1	.	0.677
NC(=O)NC(c1ccccc1)c1ccccc1I (stereo not drawn)	.	.
CC1=NN(c2ccc(C)c(Cl)c2)C(=O)C1	.	0.72
Cc1ccc(C(=O)O/N=C(/N)Cc2cccs2)cc1[N+](=O)[O-]	.	.
COc1ccc(/C=C/C(=O)N2CCCCCC2)cc1Br	.	.
Cc1ccc[n+](CC(=O)c2ccc(-c3ccccc3)cc2)c1	.	.

Screens from PubChem BioAssay.
